This is part of a sample that, as a whole, favours compounds with a hit. Of some 83,000 tested, about 20% had one in any assay.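 Assay: single dose, 48 h. Readout: percent growth (0 = no net growth; negative = cell death). Active: <10.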 A number with no mark means an inactive call. Active and inactive are the calls of the source.
Key:
Assay in all cases: NCI-60 one-dose screen, 48 h (100 = growth as untreated, 0 = no growth, -100 = all killed)
Details in all cases: 10 µM unless noted
SR leukemia = tested on: SR leukemia
RPMI-8226 leukemia = tested on: RPMI-8226 leukemia
OVCAR-8 ovarian = tested on: OVCAR-8 ovarian
OVCAR-5 ovarian = tested on: OVCAR-5 ovarian
OVCAR-4 ovarian = tested on: OVCAR-4 ovarian
SK-OV-3 ovarian = tested on: SK-OV-3 ovarian
IGROV1 ovarian = tested on: IGROV1 ovarian
OVCAR-3 ovarian = tested on: OVCAR-3 ovarian
HS 578T breast = tested on: HS 578T breast
NCI/ADR-RES ovarian = tested on: NCI/ADR-RES ovarian
T-47D breast = tested on: T-47D breast
MDA-MB-435 melanoma = tested on: MDA-MB-435 melanoma
SW-620 colon = tested on: SW-620 colon
MCF7 breast = tested on: MCF7 breast
HCT-116 colon = tested on: HCT-116 colon
HCC-2998 colon = tested on: HCC-2998 colon
KM12 colon = tested on: KM12 colon
BT-549 breast = tested on: BT-549 breast

SMILES | growth (SR leukemia) | growth (RPMI-8226 leukemia) | growth (OVCAR-8 ovarian) | growth (OVCAR-5 ovarian) | growth (OVCAR-4 ovarian) | growth (SK-OV-3 ovarian) | growth (IGROV1 ovarian) | growth (OVCAR-3 ovarian) | growth (HS 578T breast) | growth (NCI/ADR-RES ovarian) | growth (T-47D breast) | growth (MDA-MB-435 melanoma) | growth (SW-620 colon) | growth (MCF7 breast) | growth (HCT-116 colon) | growth (HCC-2998 colon) | growth (KM12 colon) | growth (BT-549 breast)
CC1(C)CC2(C)CC(=O)C1C(C(=O)O)C2C(=O)O (stereo not drawn) | 90% | 106% | 102% | 98.3% | 109% | 101% | 109% | 105% | 102% | 113% | 94.9% | 118% | 108% | 95.5% | 113% | 103% | 107% | 
COc1ccc2cc(C3=CC(=O)CCC3)ccc2c1 | 91.8% | 92.6% | 105% | 98.7% | 104% | 120% | 104% | 106% | 116% | 95.6% | 59.6% | 93% | 117% |  | 92.5% |  | 109% | 97.1%
CCCCCCCCN(CCO)CCCCCCCC | 96.7% | 121% | 101% | 96.9% | 93.8% | 103% | 105% | 109% | 117% | 105% | 97.6% | 108% | 101% | 93.5% |  | 114% | 110% | 106%
O=C1CSC(c2ccccc2O)N1c1nnc(Cn2ccnc2)o1 (stereo not drawn) | 43.9% | 36.1% | 58.8% | 97.2% | 64.4% | 74.2% | 67.7% | 37.8% | 80.6% | 26% | 60.6% | 13.4% | 61.5% |  | 50.8% | 67.1% | 45.1% | 64.5%
COc1cnc2c(c1)C(=O)c1c-2n(CCCNC(C)C)c(=O)c2cc(F)ccc12 | -13.4% (active) | -28.1% (active) | -14.2% (active) | -26.5% (active) | -0.201% (active) | -33.3% (active) | -5.18% (active) | -30.2% (active) | 16% | -16.1% (active) | -11.5% (active) | -6.52% (active) | -8.49% (active) | -3% (active) | -76.5% (active) | -49.8% (active) | -17.7% (active) | 
CC1C(=O)NC2=Nc3ccccc3C(=O)NN21 (stereo not drawn) | 91.3% | 90.3% | 99.7% | 96.5% | 107% | 105% | 79.6% | 116% | 108% | 103% | 81.4% | 111% | 97.8% | 73.9% |  | 100% | 101% | 96.9%
COc1ccc(NC(=O)[C@@H]2C[C@H]2c2ccccc2)c(C(N)=O)c1 | 77.6% | 100% | 99.1% | 102% | 107% | 102% | -8.06% (active) | 98.9% | 102% | 99% | 91.1% | 51.8% | 90.9% | 97.7% | 108% | 94.7% | 87.4% | 
COC(=O)[C@H](Cc1cn(C)cn1)NC(=O)[C@H](Cc1ccccc1)NC(=O)Nc1cc(C(F)(F)F)cc(C(F)(F)F)c1 | -39% [100 µM] (active) | -58.8% [100 µM] (active) | -87.9% [100 µM] (active) | -94% [100 µM] (active) | -87.1% [100 µM] (active) | -100% [100 µM] (active) | -56.3% [100 µM] (active) | -99.1% [100 µM] (active) |  | 4.87% [100 µM] (active) | -55.3% [100 µM] (active) | -85.4% [100 µM] (active) | -46.2% [100 µM] (active) | -60.8% [100 µM] (active) | -91.5% [100 µM] (active) | -86.9% [100 µM] (active) | -92.2% [100 µM] (active) | -95.5% [100 µM] (active)
CC(=O)N1N=C(c2ccc3c(c2)OCO3)CC1c1c(C)nn(-c2ccccc2)c1N(C)Cc1ccccc1 (stereo not drawn) | 67% | 58.8% | 76.7% | 97.1% | 66.3% | 84.2% | 51.5% | 79.4% |  | 63% | 58.6% | 90.7% | 85.9% | 66.1% | 57.3% | 97.2% | 83.6% | 85.2%
CC(=O)N1N=C(c2ccc(Cl)cc2)CC1c1c(C)nn(-c2ccccc2)c1N(C)Cc1ccccc1 (stereo not drawn) | 72.4% | 46.8% | 80.9% | 97.9% | 80% | 70.6% | 63.7% | 81.9% |  | 64.1% | 59.6% | 87% | 80.6% | 72.2% | 53.1% | 88.2% | 74.8% | 88.5%
CC(C)CC1NC(=O)C(CCCN)NC(=O)C(C(C)C)NC(=O)C2CCCN2C(=O)C(Cc2ccccc2)NC(=O)C(CC(C)C)NC(=O)C(CCCN)NC(=O)C(C(C)C)NC(=O)C2CCCN2C(=O)C(Cc2ccccc2)NC1=O (stereo not drawn) | -38.7% (active) | -54.9% (active) | -42.1% (active) | -44.7% (active) | 9.59% (active) | -77.2% (active) | -34.9% (active) | -73.1% (active) | -52.5% (active) | 0.435% (active) | -37.2% (active) | -83.6% (active) | -75.6% (active) | -61.5% (active) | -92.2% (active) | -36.2% (active) | -75% (active) | 
c1ccc(COc2ccc(Nc3ncnc4c3cnn4-c3ccccc3)cc2)cc1 | 91.9% | 96.5% | 113% | 98.9% | 91.3% | 108% | 100% | 113% | 109% | 107% | 100% | 90.1% | 98.7% | 101% | 106% | 108% | 98.2% | 
O=C(/C=C/c1ccc(C(F)(F)F)cc1)c1ccc(Nc2nc(NCCO)nc(NCCO)n2)cc1 | -2.01% (active) | 1.43% (active) | 21.7% | 64.3% | 62.3% | 70.7% | 72.5% | 25.8% |  | 90.1% | 37.2% | 92.8% | 1.28% (active) | 13.1% | -25.4% (active) | 97.4% | 19% | 21.3%
COC(=O)[C@H](Cc1cnc[nH]1)NC(=O)[C@@H](NC(=O)Nc1cc(C(F)(F)F)cc(C(F)(F)F)c1)C(C)C | -37% [100 µM] (active) | -53% [100 µM] (active) | -83.6% [100 µM] (active) | -82.7% [100 µM] (active) | -85.1% [100 µM] (active) | -100% [100 µM] (active) | -80.5% [100 µM] (active) | -100% [100 µM] (active) |  | 73.9% [100 µM] | -63.5% [100 µM] (active) | -91.1% [100 µM] (active) | -48.2% [100 µM] (active) | -53.1% [100 µM] (active) | -89.5% [100 µM] (active) | -82.2% [100 µM] (active) | -94.6% [100 µM] (active) | -90.7% [100 µM] (active)
O=C(CNC(=O)c1cccc2ccccc12)Nc1ccccc1Oc1ccc(O)cc1 | 30.4% [5 µM] | 24.2% [5 µM] | 28.4% [5 µM] | 40.3% [5 µM] | 70.4% [5 µM] | 28.9% [5 µM] | 38% [5 µM] | -6.31% [5 µM] (active) |  | 23.5% [5 µM] | 36.5% [5 µM] | -16.1% [5 µM] (active) | 28.9% [5 µM] | 27.1% [5 µM] | 15.9% [5 µM] | 55.6% [5 µM] | 30.1% [5 µM] | 58.5% [5 µM]
Cc1sc2nc(N3CCCCC3)[nH]c(=O)c2c1C | 97% | 106% | 96.5% | 108% | 100% | 92.3% | 107% | 113% |  | 96.5% | 84.2% | 103% | 96.2% | 96.1% | 93.2% | 98% | 102% | 99.1%
CC(C)CNc1nc(N=[N+]=[N-])nc(NCC(C)C)n1 | -7.86% [100 µM] (active) | 33.1% [100 µM] | 57.3% [100 µM] | 75% [100 µM] | 52.7% [100 µM] | 83.7% [100 µM] | 70.9% [100 µM] | 60.1% [100 µM] | 61.1% [100 µM] | 54.1% [100 µM] | 48.6% [100 µM] | 55.6% [100 µM] | 81.9% [100 µM] | 52.4% [100 µM] | 42.9% [100 µM] | 79.4% [100 µM] | 53.6% [100 µM] | 
